# PKA-R2B activ – PKA-R2B complex activation; actives 0.079% (n = 340,000); activation, % at 11.4 µM; AID 504700; PKA-R2B holoenzyme dissociation, Cy5-IP20 fluorescence polarization; R2B truncated from residue 108, S112A mutant; 0% DMSO only, 100% 113 µM cGMP;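 active means activation above a cutoff set at the mean over all compounds plus 3 SD, cut at about 18% in these data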;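 further: higher means more holoenzyme dissociation and a rise in polarization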
# Target sequence (P31323 whole entry, looked up, other chains not shown, the tested form may be a part): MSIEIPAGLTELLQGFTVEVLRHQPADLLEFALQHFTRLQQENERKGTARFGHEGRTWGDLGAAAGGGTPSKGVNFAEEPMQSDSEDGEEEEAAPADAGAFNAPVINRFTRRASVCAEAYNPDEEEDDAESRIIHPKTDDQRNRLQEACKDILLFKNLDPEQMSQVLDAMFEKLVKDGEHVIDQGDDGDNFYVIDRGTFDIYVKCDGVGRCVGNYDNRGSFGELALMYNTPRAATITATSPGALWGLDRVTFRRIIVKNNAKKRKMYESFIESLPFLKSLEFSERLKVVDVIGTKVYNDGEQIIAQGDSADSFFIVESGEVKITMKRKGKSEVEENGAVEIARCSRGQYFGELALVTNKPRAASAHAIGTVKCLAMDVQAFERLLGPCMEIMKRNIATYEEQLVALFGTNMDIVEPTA
# PKA-R1A act – activators of PKA-R1A complex | P00514+P68181 | PKA-R1A dissociation, Cy5-IP20 fluorescence polarization; scaled: DMSO 0%, 113 µM cGMP 100% | activation, % at 11.4 µM | actives 0.083% (n = 340,000);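 active means percent activation above the mean of all tested compounds plus 3 SD, cut at about 19% in these data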;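 further: higher means more PKAc released from R1A so a rise in polarization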
# bovine MsrA act – activates bovine MsrA enzyme; purified bovine MsrA, absorbance read-out; activation, % at 10.6 µM; actives 0.3% (n = 360,000); AID 602163; in the data active means activation above about 7.5%;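 further: 0% = vehicle and 100% = reference activator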
# MsrA inhibitor – inhibits bovine methionine sulfoxide reductase A | purified bovine MsrA, absorbance read-out | inhibition, % at 15.5 µM | actives 0.75% (n = 360,000) | AID 651718; in the data active means inhibition above about 4.5%;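 further: 0% = vehicle wells with enzyme and 100% = reference inhibitor wells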
# R2B FP artifact – FP assay interference, PKA-R2B counter-screen | shares compounds with PKA-R2B activ | FP artifact counterscreen, fluorescence polarization | activation, % at 11.4 µM | actives 6% (n = 270) | AID 504796; in the data active means activation above about 20%;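 further: Cy5 labelled IP20 peptide probe with compound but no PKA protein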
# PKA-R2B confirm – confirmation of human PKA-R2B complex activators; actives 9% (n = 270); fluorescence polarization, activation; shares compounds with PKA-R2B activ; activation, % at 11.4 µM; in the data active means activation above about 19%
# Target sequence (P31323 whole entry, looked up): as the sequence (P31323 whole entry, looked up, other chains not shown, the tested form may be a part) above
# R1A FP artifact – fluorescence polarization artifact in PKA-R1A activator counter-screen | shares compounds with PKA-R1A act | Cy5-IP20 peptide alone, fluorescence polarization artifact counterscreen | activation, % at 11.4 µM | actives 7% (n = 280);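 active means mean activation over triplicate runs exceeds the adjusted cutoff derived for the parent primary screen, cut at about 19% in these data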;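 further: no PKA protein present so any polarization rise reflects compound interference; 0% = tracer peptide mix alone and 100% = mix with added PKA catalytic subunit; higher means stronger polarization artifact and likely false positive in parent screen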
# PKA-R1A confirm – confirmation of PKA-R1A complex activators | shares compounds with PKA-R1A act | Cy5-IP20 fluorescence polarization, PKA-R1A holoenzyme dissociation | activation, % at 11.4 µM | actives 9% (n = 280);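 active means mean activation over replicate wells exceeds the adjusted hit threshold taken from the earlier primary screen, cut at about 20% in these data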;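 further: 0% = holoenzyme mix with DMSO only and 100% = cGMP-activated control wells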
# An asterisk follows results filed as active; x = not tested or not shown; ! = a repeat was not active. An excerpt weighted towards active compounds, which were near 1.1% of everything screened.
SMILES,PKA-R2B activ,PKA-R1A act,bovine MsrA act,MsrA inhibitor,R2B FP artifact,PKA-R2B confirm,R1A FP artifact,PKA-R1A confirm
CCOC(=O)c1cc(-c2ccc(/C=C3/C(=O)NC(=O)C(C#N)=C3C)o2)ccc1Cl,3,-1,-10,0,x,x,x,x
CN(CCOc1ccc(Cl)cc1)C(=O)c1ccccc1SCC(=O)N1CCCC1,8,21*,-3,0,x,x,8,2
C=CCn1c(SCN2C(=O)c3ccccc3C2=O)nc2ccc(Cl)cc2c1=O,19*,3,-11,-1,0,3,x,x
Cc1cc2c(cc1C)NC(c1cccnc1)C1=C(CC(C)(C)CC1=O)N2 (stereo unspecified),2,-6,-6,4,x,x,x,x
C[C@@]12CCC=C[C@H]1[C@H](c1ccccc1Br)N(Cc1ccccc1)C2=O,11,2,-2,0,-3,-3,x,x
O=C(Nc1ccc(N2CCN(c3ccc(O)cc3)CC2)cc1)Oc1ccccc1,16,20*,-5,0,x,x,15,17
COc1ccc(CNS(=O)(=O)c2cc(Br)ccc2Br)c(OC)c1,x,x,x,0,x,x,x,x
CCCC(=O)Nc1ncnc2c1ncn2[C@@H]1O[C@@H]2COP(=O)(O)O[C@H]2[C@H]1OC(=O)CCC,33*,41*,-1,0,-1,34*,-1,37*
Cc1cc(=O)n2[nH]c(NCc3ccccc3F)nc2n1,36*,30*,-4,0,34*,31*,34*,35*
CN1C(=O)[C@@]2(O[C@H]3C=CC=CN3C3=C2C(=O)CCC3)c2cccc(Br)c21,x,x,x,1,x,x,x,x
Cc1c(NC(=S)N/N=C/c2cc([N+](=O)[O-])ccc2O)c(=O)n(-c2ccccc2)n1C,4,-1,-6,3,x,x,x,x
C=CCNC(=O)/C(=C\C=C\c1ccccc1)NC(=O)c1ccccc1Cl,-12,2,-5,4,x,x,x,x
COc1ccc(-c2noc(CCC(=O)NCCc3ccccc3)n2)cc1OC,2,19*,-1,0,x,x,-1,2
Oc1ccc(/C=N/Nc2cc(N3CCCC3)nc(N3CCCC3)n2)cc1,-6,5,-6,1,x,x,x,x
CCN1/C(=C(\O)c2ccccc2)C(=O)c2ccccc2S1(=O)=O,-5,-2,-3,4.8*,x,x,x,x
CCOC(=O)c1c(NC(=O)c2c(C(=O)O)cccc2[N+](=O)[O-])sc2c1CCCC2,-8,19*,-3,2,x,x,4,1
O=C(O)c1ccc2cccc(O)c2n1,x,x,-3,3,x,x,x,x
CC(=O)N(C)c1ccc(N=Nc2c(C)[nH]n(C(N)=S)c2=O)cc1,-3,-5,-5,4,x,x,x,x
CC1=C/C(=C(\c2cc(C)c(O)c(Br)c2)c2ccccc2S(=O)(=O)O)C=C(Br)C1=O,40*,34*,-3,1,59*,55*,59*,55*
CC(C)=CCCC1=CC[C@H]2[C@@H](C1)C(C(C)C)=CC(=O)[C@@]2(C)O,x,x,x,1,x,x,x,x
C[C@@H]1CN([C@H](C)CO)C(=O)CCCn2nncc2CO[C@H]1CN(C)C(=O)Nc1ccc2c(c1)OCCO2,x,x,x,1,x,x,x,x
O=C(NCc1nc2ccccc2[nH]1)C1=C[C@H](c2ccc(C(F)(F)F)cc2)C[C@H](OCc2ccc(CO)cc2)O1,14,20*,0,1,x,x,29*,18
CCOc1ccc(-c2nnn(CCC(=O)O)n2)cc1OC,-7,19*,-2,0,x,x,1,-1
O=C(CSc1nc2nc3c(cc2c(=O)n1-c1ccccc1)CCCC3)Nc1cccc2ccccc12,19*,0,2,1,2,3,x,x
O=C(COc1cccc(-n2cnnn2)c1)Nc1ccc([N+](=O)[O-])cc1,20*,3,-5,0,2,3,x,x
SMILES,PKA-R2B activ,PKA-R1A act,bovine MsrA act,MsrA inhibitor,R2B FP artifact,PKA-R2B confirm,R1A FP artifact,PKA-R1A confirm
CN1OC[C@@H]2CN(Cc3ccc4c(c3)OCO4)[C@H](c3ccc(-n4ccnc4)cc3)C[C@@H]21,x,x,x,-1,x,x,x,x
Cc1nc2cc(-c3ccc(Cl)cc3)nn2c(C)c1CCC(=O)NCc1ccco1,10,25*,-4,0,x,x,1,-2
Cc1ccc(S(=O)(=O)NC(C)(C)C)cc1C(=O)OCC(=O)N1CCCC1=O,20*,-1,1,-1,5,6,x,x
Cc1cc2c(nc1C)CCCN2Cc1ccccc1C(F)(F)F,x,x,x,0,x,x,x,x
Cc1ccccc1-n1c(SCC(=O)N/N=C/C=C/c2ccccc2[N+](=O)[O-])nc2ccccc2c1=O,21*,-5,-5,2,-1,-5,x,x
COc1ccc(OC)c2c1sc(=NC(=O)c1ccco1)n2C,-7,2,-2,3,x,x,x,x
COc1ccc(NC(=S)NNc2ccc(S(=O)(=O)Nc3ccccc3C(=O)O)cc2[N+](=O)[O-])cc1,83*,64*,-5,4,50*,46*,50*,52*
COc1ccc(/C=N/N=C2/NC(=O)C(CC(=O)NC(N)=O)S2)cc1 (stereo unspecified),11,-4,-2,3,x,x,x,x
C[C@@H]1CN([C@H](C)CO)C(=O)CCCn2cc(nn2)CO[C@H]1CN(C)S(=O)(=O)c1cn(C)cn1,x,x,x,0,x,x,x,x
Oc1ccccc1/C=N/Nc1ccccc1,-1,9,-2,2,x,x,x,x
Nc1ncnc2c1nc(Sc1ccc(Cl)cc1)n2[C@@H]1O[C@@H]2COP(=O)(O)O[C@H]2[C@H]1O,106*,107*,-1,1,4,101*,4,106*
CCN1C/C(=C/c2cccc([N+](=O)[O-])c2)C(=O)/C(=C/c2cccc([N+](=O)[O-])c2)C1,19*,-4,-9,0,2,2,x,x
O=C(NCc1ccco1)C(=O)NN=Cc1ccccc1O,x,x,x,2,x,x,x,x
O=C(NCc1nc2ccccc2[nH]1)C1=C[C@H](c2ccc(Br)cc2)C[C@H](OCc2ccc(CO)cc2)O1,26*,35*,0,0,27*,22*,27*,27*
COc1cc(NC(=O)CN(C)CCOc2ccccc2)c(C)cc1[N+](=O)[O-],8,4,-3,3,x,x,x,x
CCCc1cc(=O)n2[nH]c(NCc3c(F)cccc3Cl)nc2n1,32*,33*,-14,1,27*,20*,27*,28*
CC1=CC(=O)C(C(C)C)=C/C1=N\OC(=O)c1cccc2nc(C)oc12,-1,19*,-7,0,x,x,2,2
